Measured values as given in PubChem BioAssay.
Records with an inconclusive call do not appear. Calls of active or inactive are those of the source. Unless noted, the rule behind the calls is not given here.

Tests used:
[1] = system: Neuropilin-2 / VEGF-C interaction (human); test: small molecules blocking Neuropilin-2/VEGF-C interaction – biochemical, microplate binding format, z-score (AID 743281); settings: microplate NRP2/VEGF-C binding assay; stronger effect = lower value
[2] = viability loss in pontine glioma line – cell-based, SU-DIPG-XVII, MIPE5.0, CellTiter-Glo, qHTS, dose response (AID 1347060; cut-off not given, nearly all actives have AC50 up to about 26 µM;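 for AC50: cells exposed to compound for 48 hours before viability readout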); settings: CellTiter-Glo ATP luminescence
[3] = viability loss in pontine glioma line – cell-based, SU-DIPG-XIII, MIPE4.0, CellTiter-Glo, qHTS, dose response (AID 1347061; cut-off not given, nearly all actives have AC50 up to about 37 µM;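 note: cells exposed to compound for 48 hours before readout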); settings: CellTiter-Glo ATP luminescence
[4] = viability loss in pontine glioma line – cell-based, SU-DIPG-IV, MIPE4.0, CellTiter-Glo, qHTS, dose response (AID 1347063; cut-off not given, nearly all actives have AC50 up to about 30 µM;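 note: compound exposure lasted 48 hours before the viability readout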); settings: CellTiter-Glo ATP luminescence
[5] = viability loss in pontine glioma line – cell-based, SU-DIPG-XIII, MIPE5.0, CellTiter-Glo, qHTS, dose response (AID 1347064; cut-off not given, nearly all actives have AC50 up to about 23 µM;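 for AC50: cells exposed to compound for 48 hours before the viability read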); settings: CellTiter-Glo ATP luminescence
[6] = JHH-DIPG-1 glioma cell viability, MIPE5.0 library, CellTiter-Glo luminescence, qHTS (AID 1347067; cut-off not given, nearly all actives have AC50 up to about 26 µM;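 note: cells exposed to compound for 48 hours before readout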); settings: JHH-DIPG-1 glioma viability, CellTiter-Glo ATP luminescence
[7] = growth inhibition of DIPG cells – cell-based, MIPE5.0 library, qHTS (AID 1347068; cut-off not given, nearly all actives have IC50 up to about 30 µM;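 for IC50: cells exposed to compound for 48 hours before viability readout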); settings: SU-DIPG-XXV viability
[8] = viability loss in pontine glioma line – cell-based, JHH-DIPG-1, MIPE4.0, CellTiter-Glo, qHTS, dose response (AID 1347062; cut-off not given, nearly all actives have AC50 up to about 27 µM;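 for AC50: cells exposed to compound for two days before readout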); settings: JHH-DIPG-1 viability, CellTiter-Glo ATP luminescence
[9] = viability loss in pontine glioma line – cell-based, SU-DIPG-XXV, MIPE5.0, CellTiter-Glo, qHTS, dose response (AID 1347065; cut-off not given, nearly all actives have AC50 up to about 26 µM;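 note: cells exposed to compound for 48 hours before ATP readout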); settings: CellTiter-Glo ATP luminescence
[10] = target: ATP-dependent translocase ABCB1 (Homo sapiens) (UniProt P08183); test: P-glycoprotein substrate transport blockade – cell-based (AID 377; in the data active = fluorescence slope change above about 50%); settings: MDR1-expressing cells, fluorescent substrate accumulation slope; stronger effect = higher value; concentration not given here
[11] = compounds altering circadian rhythm period length – cell-based, LOPAC library, luminescence reporter (AID 2774); settings: circadian reporter cells, at 7 µM, actives lie on both sides;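 note: values are relative to mean of DMSO wells on each plate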
[12] = system: Hepatitis C virus NS3 helicase; test: blockers of NS3h binding to ssDNA – biochemical, fluorescence polarization, LOPAC1280 library, primary screen (AID 687035; in the data active = inhibition above about 37%); settings: Purified HCV NS3 helicase, Cy5-dT15 ssDNA binding fluorescence polarization; stronger effect = higher value; concentration not given here
[13] = compounds altering Cy5-DNA-NS3h complex signal – biochemical, LOPAC1280, artefact control for HCV NS3 helicase inhibitor project (AID 687037); settings: Cy5-DNA-NS3h complex fluorescence interference counterscreen
[14] = blockers of cellular phospholipid synthesis – cell-based, LOPAC library, screen 4, primary screen (AID 1347384); settings: animal cells, phospholipid biosynthesis inhibition screen; at 10 µM
[15] = GFP-Q80 aggregate reduction, neuronal-like cells, cell-based, NGF-treated PC12, GFPQ80 (AID 1614); settings: PC12 NGF-treated GFP-polyQ80 inclusion reduction;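 note: lower means fewer inclusions and 0 means no inclusions at all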
[16] = growth inhibition of DIPG cells – cell-based, MIPE4.0 library, CellTiter-Glo luminescence, qHTS (AID 1347066; cut-off not given, nearly all actives have AC50 up to about 30 µM;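 note: cells exposed to compound for 48 hours before readout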); settings: SU-DIPG-VI viability, CellTiter-Glo ATP luminescence
[17] = growth inhibition, single agent or in combination, cell-based, chromothripsis tumors, cisplatin or BGB combos (AID 1671449; in the data active = inhibition above about 80%;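 note: cells exposed for 96 hours; 0% = vehicle DMSO and 100% = killing by high DMSO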); settings: LFS_MB_P medulloblastoma cells
[18] = growth inhibition, single agent and combos, cell-based, chromothripsis tumors, cisplatin or BGB combos (AID 1671450; in the data active = inhibition above about 80%;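 note: cells exposed to compound for four days; 0% = vehicle DMSO and 100% = cell killing by high DMSO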); settings: HDN33 neuroblastoma cells, stronger effect = higher value
[19] = growth inhibition, single agents and combos, ICB984, cell-based, cisplatin or BGB combos, synergistic combos for chromothripsis tumors (AID 1671451); settings: ICB984 medulloblastoma cells, drug combinations, stronger effect = higher value;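 note: cells exposed for 96 hours before readout; 0% = vehicle DMSO and 100% = killing by high DMSO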
[20] = growth inhibition, single agents and combos, HTB85, cell-based, BGB or cisplatin IC20 combos, synergistic combos for chromothripsis tumors (AID 1671453; in the data active = inhibition above about 80%;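 note: cells exposed for 96 hours before readout; 0% = vehicle DMSO and 100% = high DMSO killing control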); settings: HTB85 osteosarcoma cells, drug combinations, stronger effect = higher value

Sequence of ATP-dependent translocase ABCB1 (Homo sapiens) (P08183 whole entry, looked up): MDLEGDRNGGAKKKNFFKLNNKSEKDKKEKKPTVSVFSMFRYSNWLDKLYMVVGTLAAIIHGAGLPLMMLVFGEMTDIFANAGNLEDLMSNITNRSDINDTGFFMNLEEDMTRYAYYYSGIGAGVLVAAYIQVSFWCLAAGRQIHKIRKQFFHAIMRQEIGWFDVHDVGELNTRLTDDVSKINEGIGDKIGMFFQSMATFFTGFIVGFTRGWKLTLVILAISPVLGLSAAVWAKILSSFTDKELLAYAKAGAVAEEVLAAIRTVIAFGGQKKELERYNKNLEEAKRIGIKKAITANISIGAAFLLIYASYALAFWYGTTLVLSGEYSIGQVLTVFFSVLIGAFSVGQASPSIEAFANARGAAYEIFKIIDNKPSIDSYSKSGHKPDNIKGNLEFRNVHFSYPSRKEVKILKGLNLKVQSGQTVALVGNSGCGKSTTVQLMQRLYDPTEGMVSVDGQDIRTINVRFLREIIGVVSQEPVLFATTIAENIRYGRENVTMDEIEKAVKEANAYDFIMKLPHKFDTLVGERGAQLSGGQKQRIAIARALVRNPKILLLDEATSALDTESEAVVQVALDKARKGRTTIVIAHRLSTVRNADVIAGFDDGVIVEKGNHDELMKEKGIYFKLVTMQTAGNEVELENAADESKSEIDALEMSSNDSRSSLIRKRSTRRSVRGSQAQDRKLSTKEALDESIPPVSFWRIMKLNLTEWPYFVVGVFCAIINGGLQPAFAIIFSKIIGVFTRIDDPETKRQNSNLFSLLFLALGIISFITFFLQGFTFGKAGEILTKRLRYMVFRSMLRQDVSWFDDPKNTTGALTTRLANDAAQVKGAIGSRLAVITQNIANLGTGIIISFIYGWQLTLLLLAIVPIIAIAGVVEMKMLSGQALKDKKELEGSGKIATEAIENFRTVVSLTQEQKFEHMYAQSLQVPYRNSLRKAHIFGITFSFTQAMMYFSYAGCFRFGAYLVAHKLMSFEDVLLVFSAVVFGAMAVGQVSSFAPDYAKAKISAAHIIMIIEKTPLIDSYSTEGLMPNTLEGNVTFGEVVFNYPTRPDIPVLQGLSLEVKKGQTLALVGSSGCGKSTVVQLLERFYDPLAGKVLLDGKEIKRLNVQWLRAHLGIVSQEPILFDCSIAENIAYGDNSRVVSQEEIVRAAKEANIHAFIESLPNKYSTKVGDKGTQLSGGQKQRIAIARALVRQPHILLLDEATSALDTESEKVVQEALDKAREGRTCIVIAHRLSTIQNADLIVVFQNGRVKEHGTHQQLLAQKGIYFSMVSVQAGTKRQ

## CC[C@H](C)C(=O)O[C@H]1C[C@H](O)C=C2C=C[C@H](C)[C@H](CC[C@@H](O)C[C@@H](O)CC(=O)O)[C@H]21
[1]
  z-score: 0.492 (inactive)
[2]
  AC50: 23.5 µM (active)
[3]
  outcome: inactive
[4]
  outcome: inactive
[5]
  outcome: inactive
[6]
  outcome: inactive
[7]
  outcome: inactive

## COc1cc([C@@H]2c3cc4c(cc3[C@H](O)[C@H]3COC(=O)[C@H]23)OCO4)cc(OC)c1OC
[2]
  AC50: 0.0417 µM (active)
[8]
  AC50: 0.0743 µM (active)
[4]
  outcome: inactive
[5]
  AC50: 0.0295 µM (active)
[9]
  AC50: 0.0468 µM (active)
[6]
  AC50: 0.0295 µM (active)
[7]
  IC50: 0.0525 µM (active)

## CN(C)CC/C=C1\c2ccccc2COc2ccccc21
[10]
  fluorescence slope change: 109% (active)
[11]
  period change: 0.025 h (inactive)
[12]
  inhibition: -5% (inactive)
[13]
  fluorescence ratio (interference): 1 (inactive)
[14]
  outcome: inactive

## c1ccc2c(CC3=NCCN3)cccc2c1
[15]
  inclusion score: 1.5

## CC(C)Oc1ccc2c(=O)c(-c3ccccc3)coc2c1
[1]
  z-score: 0.0143 (inactive)
[2]
  outcome: inactive
[3]
  outcome: inactive
[8]
  outcome: inactive
[4]
  outcome: inactive
[16]
  outcome: inactive
[6]
  outcome: inactive
[7]
  outcome: inactive

## CN(C)c1ccc(O)c2c1C[C@H]1C[C@H]3[C@H](N(C)C)C(=O)C(C(N)=O)=C(O)[C@@]3(O)C(=O)C1=C2O
[10]
  fluorescence slope change: 103% (active)
[15]
  inclusion score: 0
[8]
  outcome: inactive
[16]
  outcome: inactive
[6]
  outcome: inactive
[7]
  outcome: inactive

## CC(=O)[C@H]1CC[C@H]2[C@@H]3C[C@H](C)C4=CC(=O)CC[C@]4(C)[C@H]3[C@@H](O)C[C@]12C
[10]
  fluorescence slope change: 55.7% (active)

## c1ccc(-c2ccc(C(c3ccccc3)n3ccnc3)cc2)cc1 (configuration not stated)
[1]
  z-score: -0.348 (inactive)

## Cc1cccc(Nc2ccncc2S(=O)(=O)NC(=O)NC(C)C)c1
[1]
  z-score: 0.676 (inactive)
[3]
  outcome: inactive
[8]
  outcome: inactive
[4]
  outcome: inactive
[16]
  outcome: inactive

## Nc1nc2ncc(CNc3ccc(C(=O)N[C@@H](CCC(=O)O)C(=O)O)cc3)nc2c(=O)[nH]1
[10]
  fluorescence slope change: 5.4% (inactive)
[15]
  inclusion score: 1.5

## COc1ccccc1N1CCN(CCCNc2cc(=O)n(C)c(=O)n2C)CC1
[11]
  period change: 0.18 h (inactive)
[12]
  inhibition: -4% (inactive)
[13]
  fluorescence ratio (interference): 1 (inactive)
[1]
  z-score: -0.551 (inactive)
[14]
  outcome: inactive

## CN(C)CCOC(c1ccccc1)c1ccccc1
[15]
  inclusion score: 2
[11]
  period change: -0.01 h (inactive)
[12]
  inhibition: -1% (inactive)
[13]
  fluorescence ratio (interference): 1 (inactive)
[1]
  z-score: -0.533 (inactive)
[8]
  outcome: inactive
[5]
  outcome: inactive
[9]
  outcome: inactive
[16]
  outcome: inactive
[6]
  outcome: inactive
[7]
  outcome: inactive
[14]
  outcome: inactive

## Nc1c2c(nc3ccccc13)CCCC2
[10]
  fluorescence slope change: 56.2% (active)
[15]
  inclusion score: 2
[11]
  period change: -0.225 h (inactive)
[12]
  inhibition: -2% (inactive)
[13]
  fluorescence ratio (interference): 1 (inactive)
[1]
  z-score: -0.542 (inactive)
[2]
  outcome: inactive
[3]
  outcome: inactive
[8]
  outcome: inactive
[4]
  outcome: inactive
[5]
  outcome: inactive
[9]
  outcome: inactive
[16]
  outcome: inactive
[6]
  outcome: inactive
[7]
  outcome: inactive
[14]
  outcome: inactive

## CCN(CC)C(=S)SSC(=S)N(CC)CC
[10]
  fluorescence slope change: 81.8% (active)
[11]
  period change: -0.07 h (inactive)
[12]
  inhibition: -3% (inactive)
[13]
  fluorescence ratio (interference): 1 (inactive)
[1]
  z-score: -0.138 (inactive)
[2]
  AC50: 0.934 µM (active)
[3]
  AC50: 0.0105 µM (active)
[8]
  AC50: 0.00935 µM (active)
[4]
  AC50: 0.0209 µM (active)
[5]
  AC50: 0.934 µM (active)
[9]
  AC50: 0.833 µM (active)
[16]
  AC50: 0.00372 µM (active)
[6]
  AC50: 0.934 µM (active)
[7]
  outcome: inactive
[14]
  outcome: inactive

## CN(C)CCN(Cc1ccccc1)c1ccccn1
[15]
  inclusion score: 2
[1]
  z-score: -0.192 (inactive)

## CCn1cc(C(=O)O)c(=O)c2cc(F)c(N3CCNCC3)cc21
[10]
  fluorescence slope change: 98.4% (active)
[15]
  inclusion score: 2
[3]
  outcome: inactive
[8]
  outcome: inactive
[5]
  outcome: inactive
[9]
  outcome: inactive
[16]
  outcome: inactive
[7]
  outcome: inactive
[17]; at 0.5 µM, stronger effect = higher value
  inhibition: 7.63% (inactive)
[17]; measured here: combination with BGB IC20, at 0.005 µM
  inhibition: -17.9%
[17]; measured here: combination with BGB IC40, at 0.005 µM
  inhibition: -10.9%
[17]; measured here: combination with BGB IC40, at 0.05 µM
  inhibition: -0.516%
[17]; measured here: combination with cisplatin, at 0.5 µM, stronger effect = higher value
  inhibition: 9.32%
[17]; measured here: combination with cisplatin, at 5 µM, stronger effect = higher value
  inhibition: -19.2%
[18]; BGB combo, at 5 µM
  inhibition: -0.689%
[18]; at 0.5 µM
  inhibition: 12.2% (inactive)
[18]; cisplatin combo, at 5 µM
  inhibition: -11.9%
[18]; measured here: with BGB IC20 combination, at 0.5 µM
  inhibition: 32.5%
[18]; measured here: with cisplatin IC20 combination, at 0.5 µM
  inhibition: 3.81%
[18]; single agent, at 5 µM
  inhibition: -7.4%
[19]; BGB IC20 combo, at 0.005 µM
  inhibition: -26.7%
[19]; BGB IC40 combo, at 0.005 µM
  inhibition: -18.2%
[19]; BGB IC40 combo, at 0.05 µM
  inhibition: -41.7%
[19]; at 0.5 µM
  inhibition: -9.23% (inactive)
[19]; cisplatin combo, at 0.05 µM
  inhibition: -41.7%
[19]; cisplatin combo, at 0.5 µM
  inhibition: -13%
[19]; cisplatin combo, at 5 µM
  inhibition: -17.2%
[19]; measured here: 5 uM single agent, at 5 µM
  inhibition: -7.24%
[20]; at 0.5 µM
  inhibition: -8.02% (inactive)
[20]; measured here: with BGB IC20, at 0.5 µM
  inhibition: -33.2%
[20]; measured here: with BGB IC20, at 5 µM
  inhibition: -19.1%
[20]; measured here: with cisplatin IC20, at 0.5 µM
  inhibition: 12.6%
[20]; measured here: with cisplatin IC20, at 5 µM
  inhibition: -7.29%
[20]; single agent, at 5 µM
  inhibition: 1.89%

## NC(N)=NC(=O)c1nc(Cl)c(N)nc1N
[15]
  inclusion score: 2
[11]
  period change: 0.02 h (inactive)
[12]
  inhibition: 1% (inactive)
[13]
  fluorescence ratio (interference): 0.9 (inactive)
[1]
  z-score: -0.147 (inactive)
[2]
  outcome: inactive
[3]
  AC50: 14.8 µM (active)
[8]
  outcome: inactive
[5]
  outcome: inactive
[9]
  outcome: inactive
[16]
  outcome: inactive
[6]
  outcome: inactive
[7]
  outcome: inactive
[14]
  outcome: inactive

## CC1(C)O[C@@H]2C[C@H]3[C@@H]4C[C@H](F)C5=CC(=O)C=C[C@]5(C)[C@H]4[C@@H](O)C[C@]3(C)[C@]2(C(=O)CO)O1
[10]
  fluorescence slope change: 24.8% (inactive)
[2]
  outcome: inactive
[5]
  outcome: inactive
[9]
  outcome: inactive
[6]
  outcome: inactive
[7]
  outcome: inactive
